Among the data in PubChem BioAssay are remaining NAD values, retold here.

Values without a mark were called inactive.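 The calls were made as follows: active = compound whose remaining NAD level is above about 45 nM (limit read from the data); inactive = the rest.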

Sequence of NAD(+) hydrolase SARM1 (Homo sapiens) (Q6SZW1 whole entry, looked up): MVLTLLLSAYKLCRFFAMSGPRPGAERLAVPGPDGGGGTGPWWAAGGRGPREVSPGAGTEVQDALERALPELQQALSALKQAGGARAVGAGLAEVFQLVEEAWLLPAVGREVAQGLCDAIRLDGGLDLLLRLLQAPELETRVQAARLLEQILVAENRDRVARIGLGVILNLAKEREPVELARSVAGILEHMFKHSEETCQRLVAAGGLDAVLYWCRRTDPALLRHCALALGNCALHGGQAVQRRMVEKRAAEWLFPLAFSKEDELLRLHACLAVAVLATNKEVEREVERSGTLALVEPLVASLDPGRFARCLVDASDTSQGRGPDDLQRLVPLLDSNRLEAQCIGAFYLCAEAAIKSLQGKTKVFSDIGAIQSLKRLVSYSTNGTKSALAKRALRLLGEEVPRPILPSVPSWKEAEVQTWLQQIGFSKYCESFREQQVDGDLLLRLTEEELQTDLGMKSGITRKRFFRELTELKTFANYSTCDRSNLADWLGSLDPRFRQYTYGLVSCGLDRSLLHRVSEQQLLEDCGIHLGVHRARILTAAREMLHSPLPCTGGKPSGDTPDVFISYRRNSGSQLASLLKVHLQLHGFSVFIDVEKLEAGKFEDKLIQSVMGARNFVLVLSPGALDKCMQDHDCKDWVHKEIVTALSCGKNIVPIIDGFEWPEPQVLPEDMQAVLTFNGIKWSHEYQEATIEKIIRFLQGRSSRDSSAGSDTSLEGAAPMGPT

This assay has as its target NAD(+) hydrolase SARM1 (Homo sapiens) (UniProt Q6SZW1). Put plainly: SARM1 TIR NADase inhibitors, cell lysate, NAD-Glo luminescence (AID 1508614).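 Also: higher remaining NAD means stronger inhibition of SARM1 NADase.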 As to conditions: SAM-TIR HEK293T lysate NADase, at 1 µM, hits give high values.
For the molecule `O=C(NCc1ccccc1)OCCO`, the remaining NAD was 10 nM.

Turning to `COc1ccc2nc([S@@](=O)Cc3ncc(C)c(OC)c3C)[nH]c2c1`, the remaining NAD was 10 nM.

Consider `CC1(C)C2CCC1(CS(=O)(=O)O)C(=O)C2=Cc1ccc(C=C2C(=O)C3(CS(=O)(=O)O)CCC2C3(C)C)cc1`, for which the remaining NAD is 10 nM.

In the case of `Nc1ccc(S(=O)(=O)[O-])cc1.Nc1ccc(S(=O)(=O)[O-])cc1.O.O.O.O.[Zn+2]`, the remaining NAD is 10 nM.

On to `Cc1cc2nc3c(=O)[nH]c(=O)nc-3n(C[C@H](O)[C@H](O)[C@H](O)COP(=O)(O)O)c2cc1C`, for which the remaining NAD was 10 nM.

In the case of `O=C(O[C@H]1CN2CCC1CC2)N1CCc2ccccc2[C@@H]1c1ccccc1`, the remaining NAD is 10 nM.

For the molecule `S=C1SCN(Cc2ccccc2)CN1Cc1ccccc1`, the remaining NAD was 10 nM.

`CCCCCCCCCCCCCCCC(=O)OC[C@H](O)[C@H]1OC(=O)C(O)=C1O`: the remaining NAD was 10 nM.

Consider `CC(=O)O[C@@H]1C[C@@H]2CC[C@@]1(C)C2(C)C`, for which the remaining NAD was 10 nM.

`CCC(=O)Oc1ccc2c(c1)CC[C@@H]1[C@@H]2CC[C@]2(C)[C@@H](OC(=O)CC)CC[C@@H]12`: the remaining NAD is 10 nM.

As for `Cc1ccc2c(Br)cc(Br)c(OC(=O)c3ccccc3)c2n1`, the remaining NAD is 10 nM.
